High-throughput results as filed in PubChem BioAssay.
Pf Dd2 growth: P. falciparum Dd2 growth inhibitors, primary screen, SYBR Green fluorescence, single dose replicates; 72 h; hits give low values; activity change, % at 10 µM; 94,000 tested, 2.3% active; in the data active = activity change below about -80%
T cruzi growth: T. cruzi intracellular proliferation inhibitors, primary screen, cell-based, beta-gal Tulahuen parasites, NIH3T3 host, luminescence; T. cruzi beta-gal in NIH3T3, GalScreen luminescence, 90 h; inhibition, % at 8.34 µM; 77,000 tested, 5.9% active;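 active = mean inhibition above about 93%, with at least 55% of replicates each passing it, limit read from the data, passing the limit was not always enough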
C diff growth: C. difficile growth inhibitors, primary screen, HTS | Clostridium difficile clinical isolate growth, OD600, 24 h; hits give low values | growth activity, negative = inhibition, % at 16 µg/mL (by protocol) | 86,000 tested, 0.25% active | AID 1259249, 2017;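 active = mean growth activity at or below -80% and every replicate also at or below -80%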;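 note: 0% = DMSO wells and -100% = levofloxacin 16 µg/mL wells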
Numbers without * were called inactive; ! = not confirmed by another sample. A selection: hits, their analogues and other compounds. The true share with any hit is near 6.7%.

`Cc1ccc(S(=O)(=O)N(C)C[C@@H]2Oc3cc(C4=CCCC4)ccc3S(=O)(=O)N([C@H](C)CO)C[C@H]2C)cc1` gave Pf Dd2 growth -73 and C diff growth 0.
Cc1ccc(S(=O)(=O)N(C)C[C@@H]2OCCCC[C@@H](C)Oc3ccc(NC(=O)C4CCCCC4)cc3C(=O)N([C@H](C)CO)C[C@@H]2C)cc1 was read as Pf Dd2 growth -89*, T cruzi growth 11 and C diff growth 0.
`C[C@@H]1CCCCO[C@@H](CN(C)S(=O)(=O)c2ccc(Cl)cc2)[C@H](C)CN([C@H](C)CO)C(=O)c2cc(NC(=O)c3ccccc3)ccc2O1` gave Pf Dd2 growth -85*, T cruzi growth 90 and C diff growth 2.
C[C@H](CO)N1C[C@H](C)[C@@H](CN(C)C(=O)NC2CCCCC2)OCCCC[C@H](C)Oc2ccc(NS(C)(=O)=O)cc2C1=O was read as Pf Dd2 growth 44 and T cruzi growth -22.
CCCNC(=O)Nc1ccc2c(c1)C(=O)N(C)C[C@H](OC)[C@H](C)CN(Cc1ccccn1)[C@@H](C)CO2 was read as Pf Dd2 growth -3, T cruzi growth 8 and C diff growth -3.
For COCC#Cc1ccc2c(c1)O[C@@H](CN(C)Cc1ccccc1F)[C@@H](C)CN([C@H](C)CO)S2(=O)=O the results were Pf Dd2 growth -37, T cruzi growth 5 and C diff growth -5.
Screening CCCN(C)C[C@H]1OCCCC[C@H](C)Oc2ccc(NS(=O)(=O)c3ccc(C)cc3)cc2C(=O)N([C@H](C)CO)C[C@H]1C returned Pf Dd2 growth -86*, T cruzi growth 81 and C diff growth 8.
`COc1ccc2c3c(n(C)c2c1)[C@@H](CO)N(C(=O)Nc1ccc(F)cc1)CC31CCN(C(=O)c2ccccc2F)CC1` gave Pf Dd2 growth -85* and C diff growth -13.
For CC(C)CC#Cc1cnc2c(c1)C(=O)N([C@H](C)CO)C[C@@H](C)[C@H](CN(C)C(=O)Nc1ccccc1F)O2 the results were Pf Dd2 growth -47, T cruzi growth 59 and C diff growth -15.
Screening CCCC#Cc1ccc2c(c1)O[C@@H](CN(C)C(=O)c1ccccc1F)[C@@H](C)CN([C@@H](C)CO)S2(=O)=O returned Pf Dd2 growth -83*, T cruzi growth 75 and C diff growth 18.
Screening O=C(C[C@@H]1CC[C@H]2[C@@H](COC[C@H](O)CN2Cc2cccc(F)c2)O1)NCC1CCCCC1 returned Pf Dd2 growth -1, T cruzi growth -36 and C diff growth 0.
Screening Cc1noc(C)c1S(=O)(=O)Nc1ccc2c(c1)C(=O)N([C@H](C)CO)C[C@@H](C)[C@@H](CN(C)C(=O)Nc1ccccc1)OCCCC[C@@H](C)O2 returned Pf Dd2 growth -84*, T cruzi growth 12 and C diff growth 7.
`C[C@@H]1CN([C@H](C)CO)C(=O)c2cc(C#CCc3ccccc3)cnc2O[C@@H]1CN(C)Cc1cccc(F)c1` gave Pf Dd2 growth -33 and T cruzi growth -5.
C[C@@H]1CCCCO[C@H](CN(C)C(=O)Nc2ccc(F)cc2)[C@@H](C)CN([C@@H](C)CO)C(=O)c2cc(NS(=O)(=O)c3ccc(F)cc3)ccc2O1 was read as Pf Dd2 growth inconclusive, T cruzi growth 90 and C diff growth -3.
Screening CCCN(C)C[C@H]1OCCCC[C@H](C)Oc2ccc(NS(=O)(=O)c3ccc(C)cc3)cc2C(=O)N([C@@H](C)CO)C[C@@H]1C returned Pf Dd2 growth -90*, T cruzi growth 33 and C diff growth 4.
`CN(C)c1ccc2c(c1)[C@@H]1C[C@@H](CC(=O)NCCc3ccccc3)O[C@@H](CO)[C@@H]1O2` gave Pf Dd2 growth -54, T cruzi growth 41 and C diff growth -1.
`C/C=C/c1ccc([C@@H]2[C@@H](C#N)N(c3nc(CC)cs3)[C@H]2CO)cc1` gave Pf Dd2 growth -37, T cruzi growth 93 and C diff growth 11.
C[C@H](CO)N1C[C@H](C)[C@H](CN(C)C(=O)C2CCOCC2)Oc2ncc(C#Cc3cccc(F)c3)cc2C1=O was read as Pf Dd2 growth -20, T cruzi growth 68 and C diff growth -6.
Screening O=C(c1ccccc1F)N1C[C@@H]2[C@H](c3ccccc31)[C@H](CO)N2C(=O)c1ccc(F)cc1 returned Pf Dd2 growth -35, T cruzi growth 26 and C diff growth 2.
For O=C(C1CCC1)N1CC(=O)N2[C@H](CO)[C@@H](c3ccc(C#CCc4ccccc4)cc3)[C@@H]2C1 the results were Pf Dd2 growth -86* and C diff growth -9.
`C[C@H]1CCCCO[C@H](CN(C)C(=O)Nc2cccc3ccccc23)[C@@H](C)CN([C@@H](C)CO)C(=O)c2cc(NC(=O)Nc3cccc4ccccc34)ccc2O1` gave Pf Dd2 growth -33 and T cruzi growth 50.
For CC=Cc1ccc2n(c1=O)C[C@@H]1[C@@H](CO)[C@H](C(=O)N(C)C)[C@H]2N1CC1CCOCC1 (mixture of isomers) the results were Pf Dd2 growth 12, T cruzi growth 6 and C diff growth -6.
CNC(=O)C[C@H]1CC[C@@H]2[C@H](COC[C@H](O)CN2Cc2ccc(Cl)c(Cl)c2)O1 was read as Pf Dd2 growth 24, T cruzi growth 61 and C diff growth -3.
`CN(C)C(=O)c1ccc(-c2ccc(C3[C@@H]4CN(Cc5ccc6c(c5)OCO6)C[C@H]3N4)cc2)cc1` (some centres undefined) gave Pf Dd2 growth -82*! and C diff growth -5.
Screening CO[C@H]1CN(C)C(=O)c2cc(NC(=O)C3CC3)ccc2OC[C@H](C)N(Cc2cc(F)ccc2F)C[C@H]1C returned Pf Dd2 growth -88* and T cruzi growth 95.
CC(C)C#Cc1cnc2c(c1)C(=O)N([C@H](C)CO)C[C@H](C)[C@@H](CN(C)C(=O)c1cccnc1)O2 was read as Pf Dd2 growth 13, T cruzi growth -7 and C diff growth 2.
Screening C[C@H]1CN([C@@H](C)CO)S(=O)(=O)c2ccc(C#Cc3ccncc3)cc2O[C@H]1CN(C)C returned Pf Dd2 growth -30, T cruzi growth 10 and C diff growth 7.
Screening CCCN(C)C[C@@H]1OCCCC[C@H](C)Oc2ccc(NC(=O)Nc3ccc(C(F)(F)F)cc3)cc2C(=O)N([C@@H](C)CO)C[C@@H]1C returned Pf Dd2 growth -88*, T cruzi growth 21 and C diff growth -105*.
`C[C@H]1CCCCO[C@@H](CN(C)CC2CCCCC2)[C@@H](C)CN([C@@H](C)CO)C(=O)c2cc(NC(=O)Nc3ccc(C(F)(F)F)cc3)ccc2O1` gave Pf Dd2 growth -82*, T cruzi growth 86 and C diff growth -68.
COCC(=O)Nc1ccc2c(c1)[C@@H]1C[C@@H](CC(=O)NCc3ccccc3OC)O[C@@H](CO)[C@@H]1O2 was read as Pf Dd2 growth -18, T cruzi growth -4 and C diff growth -3.
